Measured values from PubChem BioAssay (NCI).
The panel holds about 83,000 compounds, 20% with a hit somewhere; the sample as a whole holds those more often.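 Negative percent growth values reflect cell death: -40 means 40% of the cells present at the start died, and -100 means all died.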 A number with no mark means an inactive call. The source made the active and inactive calls. How the source made its calls: active means growth percent below 10; inactive means the rest.

What was measured:
Test in all cases: NCI-60 one-dose screen, 48 h (100 = growth as untreated, 0 = no growth, -100 = all killed)
Conditions in all cases: 10 µM unless noted
[1] = system: SK-MEL-2 melanoma
[2] = system: EKVX NSCLC
[3] = system: SN12C renal
[4] = system: UO-31 renal
[5] = system: TK-10 renal
[6] = system: ACHN renal
[7] = system: CAKI-1 renal
[8] = system: A498 renal
[9] = system: CCRF-CEM leukemia
[10] = system: MOLT-4 leukemia

| SMILES | growth [1] | growth [2] | growth [3] | growth [4] | growth [5] | growth [6] | growth [7] | growth [8] | growth [9] | growth [10] |
| --- | --- | --- | --- | --- | --- | --- | --- | --- | --- | --- |
| Cc1ccc2c(C(C[N+](=O)[O-])c3ccccc3F)c(-c3ccccc3)[nH]c2c1 (stereo not drawn) | 15.4% | 56.3% | 54.5% | 47.5% | 70.6% | 48.5% | 32.9% | 32.5% | 28.6% | 25.9% |
| CC(C)CC1C(=O)N2CCC[C@H]2C2(O)O[C@](NC(=O)C3C=C4c5cccc6[nH]c(Br)c(c56)C[C@H]4N(C)C3)(C(C)C)C(=O)N12 (stereo partly drawn) | 77.4% | 54.6% | 40.3% | 36.2% | 54.6% | 43.6% | 61.1% | 76.5% | 58.3% | 15.9% |
| O=c1c(F)cn(Cc2ccccc2CCl)c(=O)n1Cc1ccccc1CCl | 4.2% (active) | -4.31% (active) | -26.5% (active) | -80.4% (active) | -30.8% (active) | -81.8% (active) | -84.5% (active) | 76.3% | -42.9% (active) | -40.3% (active) |
| COc1cc(-c2nn(C)nc2-c2cc3ccccc3s2)cc(OC)c1OC | 32.9% | 43.6% | 42.3% | 40.4% | 65% | 43.2% | 43.6% | 1.32% (active) | 17.5% | 11.7% |
| COc1cccc(-c2nc3sccn3c2-c2ccnc(NCCNS(=O)(=O)c3ccccc3)c2)c1 | 30.1% | 29.8% | 28.9% | 5.71% (active) | 55.5% | 10.4% | 9.12% (active) | 44.2% | 10.1% | 12% |
| O=C1c2cc3c(cc2-c2c1c1ccc(F)cc1c(=O)n2C[C@H](O)[C@H](O)[C@H](O)CO)OCO3 | -33.4% (active) | 5.59% (active) | -18% (active) | -55.2% (active) | -25.7% (active) | -53.8% (active) | -20.6% (active) | -85.7% (active) | 2.16% (active) | -12.3% (active) |
| COc1cc(-c2ccc3c(c2)NC(=O)/C3=C\c2ccc[nH]2)ccc1O | 31.4% | 35.6% | 27.5% | 14.5% | 35.7% | 11.6% | 11.2% | 64% | 12.3% | 10.3% |
| Cc1[nH]c(-c2ccc3cc[nH]c3c2)c2c1C(=O)CCCC2 | 71% | 47.8% | 50.8% | 22.2% | 32.7% | 41.2% | 11.9% | 44.4% | 64.7% | 68.6% |
| O=C(/C=C/C=C/c1ccc2c(c1)OCO2)N/N=C\c1ccc(O)cc1O | 52.8% | 20.2% | 32.8% | 11.4% | 31% | 14.4% | 9.65% (active) | – | 18% | 13.3% |
| C(=C\c1nccc2c1[nH]c1ccccc12)/c1ccccc1 | 37.4% | 38.3% | 46.2% | 13.2% | 34% | 35.6% | -8.56% (active) | 40.4% | – | 49.1% |
| COc1ccc(-c2nc3ccc(-c4nc5ccc(N6CCN(C)CC6)cc5[nH]4)cc3[nH]2)cc1OC | 45% | 85.4% | 71.1% | 99.4% | 84.3% | 100% | 71.9% | 76.6% | 51.7% | 61.1% |
| Nc1nc2ccc3[nH]ncc3c2c2c1CCCC2 | -7.53% (active) | -4.32% (active) | 11.3% | 5.99% (active) | 4.7% (active) | 3.71% (active) | 6.67% (active) | – | 0.983% (active) | -2.01% (active) |
| COc1cc(/C=C/C(=O)Nc2cccnc2Nc2ccc(F)cc2)cc(OC)c1OC | 68.4% | 92.5% | 109% | 89.2% | 103% | 102% | 88.6% | – | 85% | 87.5% |
| CCN(CC)S(=O)(=O)c1ccc(OC)c(NC(=O)c2[nH]c(C)c3c2CCCCC3=O)c1 | 55.3% | 43.5% | 42% | 14.4% | 13.5% | 31.1% | 15.1% | 15.1% | 55.7% | 64.9% |
| CC(C)(C)c1cc(/C=N\NC(=O)/C=C/C=C/c2ccc3c(c2)OCO3)c(O)c(C(C)(C)C)c1 | 89% | 75% | 87.6% | 55.1% | 96% | 75.9% | 71.9% | – | 55.7% | 74.7% |
| CCCCCCCCCCCCC[N+](C)(C)Cc1ccccc1 | -80.2% (active) | 3.49% (active) | -55.7% (active) | 43.6% | -59.5% (active) | 16.8% | 76.5% | – | -14.8% (active) | -10.1% (active) |
| CC1=C[C@H]2c3c(c(O)c(O)c4oc5ccccc5c(=O)c34)[C@H](c3cc(O)c(O)c4oc5ccccc5c(=O)c34)[C@H]2C(C)(C)C1 | 0.0517% (active) | 18.7% | 7.6% (active) | -74% (active) | 23.1% | 6.36% (active) | -24.7% (active) | – | 5.39% (active) | 2.9% (active) |
